Measured values published in PubChem BioAssay AID463188 (University of Pittsburgh Molecular Library Screening Center, 2010).
In all, about 1,300 compounds went through this assay and about 360 (28%) were called active.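 Rule for the calls: active = average inhibition of at least 50%, with Z-scores no higher than 3 in both the phospho-tyrosine peptide and fluorescence counterscreens; inactive = the rest.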 Only a selection was taken, and actives are over-represented in it overall.

Experiments:
[1] = retest of Hck:Nef kinase inhibitor hits, confirmation, biochemical, Z-Lyte FRET, 384-well, p-Tyr peptide counterscreen (AID 463188); settings: Recombinant Hck-YEEI:Nef, Z-Lyte FRET kinase assay; measured here: p-Tyr peptide counterscreen; at 10 µM
[2] = target: Tyrosine-protein kinase HCK (Homo sapiens) (UniProt P08631); test: as above; settings: Recombinant Hck-YEEI:Nef, Z-Lyte FRET kinase assay; at 10 µM; stronger effect = higher value
Tyrosine-protein kinase HCK (Homo sapiens), sequence (P08631 whole entry, looked up): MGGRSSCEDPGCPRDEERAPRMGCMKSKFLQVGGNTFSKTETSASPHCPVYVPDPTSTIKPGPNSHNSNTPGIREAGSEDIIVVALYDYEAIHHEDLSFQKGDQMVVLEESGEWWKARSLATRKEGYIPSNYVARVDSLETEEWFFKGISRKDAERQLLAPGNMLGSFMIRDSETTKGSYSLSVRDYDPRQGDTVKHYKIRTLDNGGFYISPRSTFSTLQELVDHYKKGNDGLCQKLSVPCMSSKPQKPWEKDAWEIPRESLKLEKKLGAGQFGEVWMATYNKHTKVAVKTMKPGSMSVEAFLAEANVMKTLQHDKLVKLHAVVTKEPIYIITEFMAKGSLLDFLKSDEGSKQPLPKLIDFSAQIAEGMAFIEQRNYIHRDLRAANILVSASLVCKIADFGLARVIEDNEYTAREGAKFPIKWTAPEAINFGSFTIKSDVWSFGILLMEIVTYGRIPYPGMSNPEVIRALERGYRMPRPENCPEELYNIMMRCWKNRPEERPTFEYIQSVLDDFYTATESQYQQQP

| Compound | z-score [1] | inhibition [2] |
| --- | --- | --- |
| O=C1NC(=O)N(Cc2ccco2)C(=O)/C1=C\c1ccc(-c2ccc(F)cc2)o1 | 0.915 | 68.2% (active) |
| COc1cc(Cn2c(N)c(C(=O)NCc3ccco3)c3nc4ccccc4nc32)cc(OC)c1OC | 25.8 | 46.4% (inactive) |
